{"source": "PubChem BioAssay AID977611", "origin": "cited, not measured here", "assay": "PubChem AID 977611", "conditions": "PDB protein-ligand complexes, literature Kd", "note": "Hit rate of the full screen: of about 3,900 compounds, about 3,900 (100%) were called active. The limit is not given here; nearly all actives have Kd up to about 4200 µM. So high a share suggests a set chosen from earlier hits. This is one part of the list. Starred links: 1 amine or outer side, 2 acyl side, 3 side chain; linkers in the order of their positions; H or OH if unused. *1 amine or outer side, *2 acyl side, *3 side chain or, on linkers, in order; H or OH if unused. Positions of bridges follow the written chain, without caps; N, C: chain ends. Where a SMILES comes first, the peptide text is derived from it. Non-standard residues stand in square brackets, D forms with d. Square brackets hold non-standard residues; d marks the D form. Residues, ends and D or L forms follow the SMILES beside them. Bridges are numbered along the chain shown (N, C = ends). Peptide text beside a SMILES is read from it. [ ]: non-standard residue; d: D form. Orn(CH(NH2)2) = NC(N)NCCC[C@H](N)C(=O)O; X1 = O=C([C@@H]1CC[C@H](O)N1[*:1])[*:2]; TBMB = c1c(C[*:1])cc(C[*:3])cc1C[*:2]; Lys(Me2) = CN(C)CCCC[C@H](N)C(=O)O; Lys(Me) = CNCCCC[C@H](N)C(=O)O", "data": [{"smiles": "CNCCCC[C@H](NC(=O)[C@H](CCCNC(N)N)NC(=O)[C@H](C)NC(=O)[C@@H](NC(=O)[C@H](CCC(N)=O)NC(=O)[C@H](CCCCNC)NC(=O)[C@@H](N)[C@@H](C)O)[C@@H](C)O)C(=O)N[C@@H](CO)C(=O)N[C@H](C(=O)O)[C@@H](C)O", "note": "(H-T[Lys(Me)]QTA[Orn(CH(NH2)2)][Lys(Me)]ST-OH)", "values": [{"measurement": "Kd", "setting": "protein: SAWADEE HOMEODOMAIN HOMOLOG 1, PDB entry 4iuv", "result": "1.9 µM (active)"}]}, {"smiles": "CNCCCC[C@H](NC(=O)[C@H](CCCNC(N)N)NC(=O)[C@H](C)NC(=O)[C@@H](NC(=O)[C@H](CCC(N)=O)NC(=O)[C@H](CCCCN)NC(=O)[C@@H](N)[C@@H](C)O)[C@@H](C)O)C(=O)N[C@@H](CO)C(=O)O", "note": "(H-TKQTA[Orn(CH(NH2)2)][Lys(Me)]S-OH)", "values": [{"measurement": "Kd", "setting": "protein: SAWADEE HOMEODOMAIN HOMOLOG 1, PDB entry 4iuu", "result": "2.22 µM (active)"}]}, {"smiles": "C[C@H](NC(=O)[C@@H](NC(=O)[C@H](CCC(N)=O)NC(=O)[C@H](CCCCN)NC(=O)[C@@H](N)[C@@H](C)O)[C@@H](C)O)C(=O)N[C@@H](CCCNC(N)N)C(=O)N[C@@H](CCCCN(C)C)C(=O)N[C@@H](CO)C(=O)O", "note": "(H-TKQTA[Orn(CH(NH2)2)][Lys(Me2)]S-OH)", "values": [{"measurement": "Kd", "setting": "protein: SAWADEE HOMEODOMAIN HOMOLOG 1, PDB entry 4iut", "result": "1.9 µM (active)"}]}, {"smiles": "CC(C)C[C@H](NC(=O)[C@H](C)NC(=O)[C@H](CC(=O)O)NC(=O)[C@H](CC(C)C)NC(=O)[C@@H](N)CC(=O)O)C(=O)N[C@@H](CC(C)C)C(=O)N[C@@H](C)C(=O)N[C@@H](CC(=O)O)C(=O)N[C@@H](CC(C)C)C(=O)N[C@@H](CCC(=O)O)C(=O)O", "note": "(H-DLDALLADLE-OH)", "values": [{"measurement": "Kd", "setting": "protein: Alpha-parvin, PDB entry 2k2r", "result": "1300 µM (active)"}]}, {"smiles": "CC(C)C[C@H](NC(=O)[C@H](CCCNC(N)N)NC(=O)[C@@H](NC(=O)[C@H](CC(=O)O)NC(=O)[C@@H](N)CCC(N)=O)[C@@H](C)O)C(=O)O", "note": "(HELM PEPTIDE1{Q.D.T.[NC(N)NCCC[C@H](N[*:1])C(=O)[*:2]].L}$$$$V2.0)", "values": [{"measurement": "Kd", "setting": "protein: Na(+)/H(+) exchange regulatory cofactor NHE-RF1, PDB entry 2m0u", "result": "0.365 µM (active)"}, {"measurement": "Kd", "setting": "protein: Na(+)/H(+) exchange regulatory cofactor NHE-RF1, PDB entry 2m0v", "result": "1.08 µM (active)"}]}, {"smiles": "CSCC[C@H](NC(=O)[C@H](CC(C)C)NC(=O)[C@H](C)NC(=O)[C@H](CC(=O)O)NC(=O)[C@H](CC(C)C)NC(=O)[C@H](C)NC(=O)[C@H](C)NC(=O)[C@@H](NC(=O)[C@H](C)NC(=O)[C@H](C)N)[C@@H](C)O)C(=O)N[C@@H](C)C(=O)N[C@@H](CO)C(=O)N[C@@H](CC(C)C)C(=O)O", "note": "(H-AATAALDALMASL-OH)", "values": [{"measurement": "Kd", "setting": "protein: Protein-tyrosine kinase 2-beta, Pyk2 FAT domain, PDB entry 3u3f", "result": "8 µM (active)"}]}, {"smiles": "CC(C)[C@H](NC(=O)[C@H](CCC(N)=O)NC(=O)[C@@H](NC(=O)[C@H](CCC(=O)O)NC(=O)[C@H](CCCNC(N)N)NC(=O)[C@H](CCCNC(N)N)NC(=O)[C@@H](NC(=O)[C@H](CCCNC(N)N)NC(=O)[C@H](CO)NC(=O)[C@H](CO)NC(=O)[C@@H](N)CCCNC(N)N)[C@@H](C)O)[C@@H](C)O)C(=O)O", "note": "(H-[Orn(CH(NH2)2)]SS[Orn(CH(NH2)2)]T[Orn(CH(NH2)2)][Orn(CH(NH2)2)]ETQV-OH)", "values": [{"measurement": "Kd", "setting": "protein: second PDZ domain of MAGI-1 (Membrane-associated guanylate kinase), PDB entry 2kpl", "result": "0.23 µM (active)"}]}, {"smiles": "CSCC[C@H](NC(=O)[C@H](CC(C)C)NC(=O)[C@H](CCC(=O)O)NC(=O)[C@H](CC(=O)O)NC(=O)[C@H](CC(C)C)NC(=O)[C@H](CCC(=O)O)NC(=O)[C@H](CCCNC(N)N)NC(=O)[C@@H](N)[C@@H](C)O)C(=O)N[C@@H](C)C(=O)N[C@@H](CO)C(=O)N[C@@H](CC(C)C)C(=O)N[C@@H](CO)C(=O)O", "note": "(H-T[Orn(CH(NH2)2)]ELDELMASLS-OH)", "values": [{"measurement": "Kd", "setting": "protein: Focal Adhesion Targeting Domain(FAT), PDB entry 1ow6", "result": "4 µM (active)"}, {"measurement": "Kd", "setting": "protein: Focal Adhesion Targeting Domain(FAT), PDB entry 1ow7", "result": "4 µM (active)"}]}, {"smiles": "CC(C)C[C@H](NC(=O)[C@H](C)NC(=O)[C@H](C)NC(=O)[C@H](CC(C)C)NC(=O)[C@H](CCCNC(N)N)NC(=O)[C@H](CCCNC(N)N)NC(=O)[C@H](CO)NC(=O)[C@H](CC(C)C)NC(=O)[C@H](CCC(N)=O)NC(=O)[C@H](CC(=O)O)NC(=O)[C@@H](N)CCC(=O)O)C(=O)N[C@@H](CCCNC(N)N)C(=O)N[C@@H](CC(N)=O)C(=O)O", "note": "(H-EDQLS[Orn(CH(NH2)2)][Orn(CH(NH2)2)]LAAL[Orn(CH(NH2)2)]N-OH)", "values": [{"measurement": "Kd", "setting": "protein: Vacuolar protein sorting-associating protein 4A, PDB entry 2jq9", "result": "33.4 µM (active)"}]}, {"smiles": "CC(C)[C@H](NC(=O)[C@H](CCC(N)=O)NC(=O)[C@@H](NC(=O)[C@H](CCC(=O)O)NC(=O)[C@H](CC(N)=O)NC(=O)[C@H](CCCNC(N)N)NC(=O)[C@H](CCC(N)=O)NC(=O)[C@H](CCCNC(N)N)NC(=O)[C@@H](NC(=O)[C@H](CCCNC(N)N)NC(=O)[C@@H]1CC[C@H](O)N1)[C@@H](C)O)[C@@H](C)O)C(=O)O", "note": "(H-[X1][Orn(CH(NH2)2)]T[Orn(CH(NH2)2)]Q[Orn(CH(NH2)2)]NETQV-OH)", "values": [{"measurement": "Kd", "setting": "protein: Disks large homolog 1, PDB entry 2m3m", "result": "9.63 µM (active)"}]}, {"smiles": "CC(C)C[C@H](NC(=O)[C@H](CCC(=O)O)NC(=O)[C@H](CC(C)C)NC(=O)[C@H](CC(C)C)NC(=O)[C@H](CC(C)C)NC(=O)[C@H](CCCNC(N)N)NC(=O)[C@H](CC(=O)O)NC(=O)[C@H](CC(C)C)NC(=O)[C@H](CCC(=O)O)NC(=O)[C@H](CO)NC(=O)[C@@H](N)CC(C)C)C(=O)N[C@@H](CC(N)=O)C(=O)O", "note": "(H-LSELD[Orn(CH(NH2)2)]LLLELN-OH)", "values": [{"measurement": "Kd", "setting": "protein: Focal Adhesion Targeting Domain(FAT), PDB entry 1ow8", "result": "4 µM (active)"}]}, {"smiles": "CC(C)[C@@H]1NC(=O)[C@H](CCC(=O)O)NC(=O)[C@H](Cc2ccc(O)cc2)NC(=O)[C@H](CCCNC(N)N)NC(=O)[C@H](CO)NC(=O)[C@@H](NC(=O)[C@H](C)N)CSCc2cc3cc(c2)CSC[C@H](NC(=O)[C@H](CC(=O)O)NC1=O)C(=O)N[C@@H](CCCNC(N)N)C(=O)NCC(=O)N[C@@H](CCCNC(N)N)C(=O)NCC(=O)N[C@@H](CO)C(=O)N[C@@H](C)C(=O)N[C@H](C(=O)O)CSC3", "note": "(H-ACS[Orn(CH(NH2)2)]YEVDC[Orn(CH(NH2)2)]G[Orn(CH(NH2)2)]GSAC-OH; linker 2-9-16 via TBMB)", "values": [{"measurement": "Kd", "setting": "protein: Urokinase-type plasminogen activator, PDB entry 3qn7", "result": "0.157 µM (active)"}]}, {"smiles": "CC(C)C[C@@H]1NC(=O)[C@H](CCCNC(N)N)NC(=O)[C@H](CCCNC(N)N)NC(=O)[C@H]([C@@H](C)O)NC(=O)[C@H](CO)NC(=O)[C@H](CC(C)C)NC(=O)[C@H](CC(=O)O)NC(=O)[C@H](Cc2ccccc2)NC(=O)[C@H](CCC(N)=O)NC(=O)[C@@H](N)CSSC[C@@H](C(=O)O)NC(=O)[C@H](CCCCN)NC1=O", "values": [{"measurement": "Kd", "setting": "protein: cetuximab Fab, PDB entry 4gw1", "result": "0.43 µM (active)"}]}, {"smiles": "CC(C)C[C@@H]1NC(=O)[C@H](C)NC(=O)[C@H](CCCNC(N)N)NC(=O)[C@H](CO)NC(=O)[C@H](CO)NC(=O)[C@H](CC(C)C)NC(=O)[C@H](CC(N)=O)NC(=O)[C@H](Cc2ccc(O)cc2)NC(=O)[C@H](CCC(N)=O)NC(=O)[C@@H](N)CSSC[C@@H](C(=O)O)NC(=O)[C@H](CCCCN)NC1=O", "values": [{"measurement": "Kd", "setting": "protein: cetuximab Fab, PDB entry 4gw5", "result": "3.5 µM (active)"}]}, {"smiles": "CSCC[C@@H]1NC(=O)[C@H](CCC(=O)O)NC(=O)[C@H](Cc2ccc(O)cc2)NC(=O)[C@H](CO)NC(=O)[C@H](CC(=O)O)NC(=O)[C@H](C)NC(=O)CNC(=O)[C@@H](N)CSSC[C@@H](C(=O)O)NC(=O)[C@H](CCCCN)NC(=O)[C@H](CCCNC(N)N)NC(=O)[C@H](C(C)C)NC(=O)CNC(=O)[C@H](CC(=O)O)NC(=O)[C@H](CCC(=O)O)NC(=O)[C@H](CCC(=O)O)NC1=O", "note": "(H-CGADSYEMEEDGV[Orn(CH(NH2)2)]KC-OH; disulfide 1-16)", "values": [{"measurement": "Kd", "setting": "protein: mAb175 Antibody targeting a locally misfolded region of tumor associated EGFR, PDB entry 3g5y", "result": "0.035 µM (active)"}, {"measurement": "Kd", "setting": "protein: mAb806 Antibody targeting a locally misfolded region of tumor associated EGFR, PDB entry 3g5v", "result": "0.016 µM (active)"}]}]}
